GPR151 activ: activators of human GPR151, primary screen, cell-based, PathHunter beta-arrestin, luminescence | PathHunter beta-arrestin GPR151 cells | activation, % at 11.2 µM | hit rate 1% among 650,000 | AID 1508602, 2020; in the data active means activation above about 4.9%;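 further: 0% = median of compound wells and 100% = cells with positive control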
FBW7 activator: FBW7 E3 ligase activators, primary screen, biochemical, AlphaScreen, human; F-box/WD repeat-containing protein 7 (Homo sapiens), Q969H0; AlphaScreen FBW7–phospho-cyclin E peptide binding, activator screen; normalized activity (activation), % at 26.1 µM; hit rate 0.13% among 650,000; AID 1259310, 2017; in the data active means normalized activity above about 1.9%;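 further: purified mutant Fbw7 with reduced substrate affinity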
TEAD-YAP block: TEAD-YAP interaction inhibition, primary screen, TEAD-YAP interaction inhibitor project, luminescence, HEK-TIYL cells; AID 1259422, 2018; hit rate 1.4% among 640,000; TEAD-Gal4/YAP UAS-luciferase luminescence; inhibition, % at 9.12 µM; in the data active means inhibition above about 32%;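 further: 0% = median of test compound wells and 100% = reference inhibitor wells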
MITF inh: MITF inhibitors, primary screen, biochemical, AlphaScreen, human | Microphthalmia-associated transcription factor (Homo sapiens), O75030 | AlphaScreen MITF homodimerization, bead proximity signal | inhibition, % at 2.6 µM | hit rate 0.91% among 650,000 | AID 1259374, 2018; in the data active means inhibition above about 50%;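 further: 0% = vehicle wells with protein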
GPR151 conf act: GPR151 activators, triplicate retest, confirmation, cell-based, PathHunter beta-arrestin, luminescence. shares compounds with GPR151 activ. GPR151 PathHunter beta-arrestin cells, 90 min; % of EA-reagent control over plate median. activation, % at 11.2 µM. 6,700 tested, under 10 active;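 active means mean percent activation across replicates above the confirmation screen cutoff of 4.91%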
GPR119 ag: GPR119 activators in beta-arrestin cells, counter-screen for GPR151 activator project, cell-based, PathHunter beta-arrestin, luminescence, triplicate; shares compounds with GPR151 activ; 90 min; 0 = compound-well median, 100 = enzyme-acceptor control; activation, % at 11.2 µM; hit rate 0.3% among 6,700; AID 1508611, 2020;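 active means mean percent activation in the counterscreen above 29.09%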;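 further: counterscreen on off-target GPR119 to flag nonselective hits from the GPR151 activator screen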
Target sequence (Q8TDV5 whole entry, looked up): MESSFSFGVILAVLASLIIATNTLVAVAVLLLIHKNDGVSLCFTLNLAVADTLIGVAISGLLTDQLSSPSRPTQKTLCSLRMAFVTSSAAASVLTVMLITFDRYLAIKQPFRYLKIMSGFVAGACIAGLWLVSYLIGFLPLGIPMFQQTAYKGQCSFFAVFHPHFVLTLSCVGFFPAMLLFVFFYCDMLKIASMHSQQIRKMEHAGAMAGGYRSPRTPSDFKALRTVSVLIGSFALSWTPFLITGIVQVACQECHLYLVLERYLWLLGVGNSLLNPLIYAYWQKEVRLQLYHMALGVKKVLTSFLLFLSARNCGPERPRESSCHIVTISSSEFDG
Active calls of the source: *; . = no result given. An excerpt weighted towards active compounds, which were near 3.4% of everything screened.

SMILES	GPR151 activ	FBW7 activator	TEAD-YAP block	MITF inh	GPR151 conf act	GPR119 ag
C/C(=N\Nc1cc(-n2cc(C)cn2)ncn1)c1cccc([N+](=O)[O-])c1	19*	0	10	14	0	4
O=C(N/C(=C/c1ccc(Cl)cc1)C(=O)N1CCOCC1)c1ccccc1Br	6.3*	0	12	10	-1	-13
c1nc(NCCc2ccc3c(c2)OCCO3)c2ccsc2n1	5.6*	0	39*	-2	2	0
Cc1ccnc(NC(=O)C2(c3cccs3)CCOCC2)c1	5.3*	0	20	-7	-1	-5
CC(C)(CO)Nc1nc(Cl)nc(NCc2ccccc2)n1	2	0	3	22	.	.
COc1ccc(C2/C(=C(\O)c3ccccc3)C(=O)C(=O)N2CC(OC)OC)cc1OC (stereo unspecified)	-1	0	-21	4	.	.
COc1cccc(NC(=O)c2cc(=O)c3ccccc3o2)c1	4.9*	0	-40	1	0	1
COc1cc(OC)cc(C(=O)NCc2nnc(SCC(=O)Nc3nccs3)n2-c2cc(C)ccc2C)c1	0	0	3	-9	.	.
CC(=O)NCc1ccc(-c2nc3ccccc3s2)cc1	-5	0	-3	-4	.	.
CC(C)COC(=O)Nc1nnc(C(C)C)s1	13*	0	-74	-7	0	7
CC(=O)Nc1ccc(Nc2nc(Nc3ccncn3)nc3c2ncn3C(C)C)cc1	-1	0	-9	4	.	.
CC(=O)Nc1ccc(C2OC3=C(C(=O)CC(C)(C)C3)C(N)=C2C#N)cc1 (stereo unspecified)	5.6*	0	9	4	1	-1
COc1cc(Nc2nc(NCCO)c3ncn(-c4ccccc4)c3n2)cc(OC)c1OC	0	0	28	0	.	.
CCOC(=O)C1=C(C)NC2=C(C(=O)CC(c3ccc(OC)c(OC)c3)C2)C1c1cccc([N+](=O)[O-])c1 (stereo unspecified)	-1	0	5	-1	.	.
CCN(CC)C(=O)C1CCCN(c2nc(C(=O)NCCN3CCOCC3)cs2)C1 (stereo unspecified)	-3	0	-8	4	.	.
O=C(Nc1nc(-c2ccncc2)cs1)c1ccccc1I	6.3*	0	-15	-1	1	11
COC(=O)C1=C(C)N(C)C(C)=C(C(=O)OC)C1c1cc(Br)c(OC)c(OC)c1	1	0	-8	7	.	.
COc1ccc(C(=O)CC2(O)C(=O)N(C(C)C)c3ccccc32)cc1 (stereo unspecified)	12*	0	-4	-17	0	-9
CCn1c(CN2CCN(c3ccc(F)cc3)CC2)nc2c1c(=O)n(C)c(=O)n2C	3	0	27	-7	.	.
CCS/C(=C(\C#N)C(N)=O)c1ccc(-c2ccccc2)[nH]1	5.2*	0	7	-2	0	5
CCN1C(=O)/C(=C/c2cc(C)n(C3CCCC3)c2C)C(=O)NC1=S	6.3*	0	0	21	0	-11
CN(C)c1ccc(C2OCC3(CO2)COC(c2ccc(N(C)C)cc2)OC3)cc1 (stereo unspecified)	1	0	-4	4	.	.
COc1ccc(/C=N/NC(=O)CSCc2ccccc2C)cc1	0	0	4	-7	.	.
CC(=O)CC/C=C(\C)CCC=C(C)C	6.1*	0	4	5	-1	-3
Cc1cc(S(=O)(=O)N2CCN(C)CC2)c(C)cc1Cl	5.3*	0	-2	-6	0	-12
Cc1cc(O)ccc1NC(=O)c1ccc(N2C(=O)c3ccc(C(=O)Nc4ccc(O)cc4C)cc3C2=O)cc1	0	0	7	-7	.	.
CCCCOc1ccc(-c2nnc(-c3ccc(-c4ccc(OC)cc4)cc3)o2)cc1	1	0	3	5	.	.
O=C(COC(=O)C12CC3CC(CC(O)(C3)C1)C2)c1ccc[nH]1	2	0	-13	-3	.	.
C=CCNC(=O)CN1CCN(C(c2ccccc2)c2ccccc2)CC1	6.2*	0	10	44	0	-1
COc1ccccc1NC(=O)C1CC(=O)OC12CCOC(C)(C)C2 (stereo unspecified)	6.5*	0	-19	-4	0	7

Bioassay records from PubChem.
